The values that follow come from PubChem BioAssay.

The structures appear in SMILES notation.

Chain of Concanavalin-A (Canavalia ensiformis) (P02866 whole entry, looked up): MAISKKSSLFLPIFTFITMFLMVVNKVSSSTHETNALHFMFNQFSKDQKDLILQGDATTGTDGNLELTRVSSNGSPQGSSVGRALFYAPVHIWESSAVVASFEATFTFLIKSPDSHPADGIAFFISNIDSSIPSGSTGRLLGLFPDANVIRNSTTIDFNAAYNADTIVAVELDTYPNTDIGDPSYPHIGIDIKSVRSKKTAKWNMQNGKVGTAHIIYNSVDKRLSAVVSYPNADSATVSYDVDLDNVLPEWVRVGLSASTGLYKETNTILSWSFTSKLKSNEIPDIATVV

One experiment deals with Chordin-like protein 2 (CHRDL2). Description: compounds binding chordin-like 2 – biochemical, small-molecule microarray, 635 nm fluorescence, primary screen (AID 1126).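 Also: printed compound slides probed with Chrdl2 protein at 4 µg/mL for 1 h at 4 C; score merges 667 nm emission intensity with signal to noise over three replicate slides.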 The note with it: fluorescence 635 nm, higher = more signal.
In turn, `CCN1C(=O)[C@H]2[C@H]3[C@H](O)[C@H](O)CC(=NO[C@@H]4O[C@H](CO)[C@@H](O)[C@H](O)[C@H]4O)[C@@H]3CC[C@H]2C1=O` came in with a composite z-score of -0.229. The same measure, in the same setting: the result for `COCC1=C2[C@@H](CCc3ccccc3)OB(O)C[C@@H]2n2c(=O)n(-c3ccccc3)c(=O)n2C1` reads 0.198; that for `CN1C(=O)C2C=CC(C(O)c3ccc(Br)cc3)N(N(c3ccccc3)c3ccccc3)C2C1=O` (centres undefined), -0.815; that for `CC(CCN1CCCCc2nc(C)c(C)cc21)=NOC(C)CN1CCCCc2nc(C)c(C)cc21` (centres undefined), 1.25.

Another experiment addresses Concanavalin-A (Canavalia ensiformis) (UniProt P02866). Description: compounds binding concanavalin A lectin – biochemical, small-molecule microarray, Alexa647 label, 635 nm, artefact control for SMM control protein annotation, primary screen (AID 1127).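 Also: z combines 667 nm emission intensity with signal-to-noise across three replicate slides.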 The following applies: ConA-A647 binding fluorescence, higher = more signal.
`CO[C@@H]1COC(=O)[C@@H]2CCCN2C(=O)[C@@H](C)COC(=O)[C@H](COCc2ccccc2)NC(=O)CC=C[C@H]1C` returned a composite z-score of 0.379. The compound `C#CCCCON=C1C[C@@H](O)[C@@H](O)[C@@H]2[C@@H]3C(=O)N([C@@H](C)c4ccccc4)C(=O)[C@@H]3CC[C@H]12` had a composite z-score of 0.282. Still for that read-out and setting: to `COCCCNC(=O)[C@@]1(C)c2ccccc2C(=O)N(Cc2ccc(OC(F)(F)F)cc2)[C@H]1c1ccc(CO)cc1` belongs -0.836; to `C=COC[C@H]1CN2[C@@H](CC[C@@H](C)[C@@H]2c2ccc(Br)cc2)C(=O)O1`, 1.03; to `CC(CCN1CCCCc2nc(C)c(C)cc21)=NOC(C)CN1CCCc2nc(C)c(C)cc21` (centres undefined), 1.14.

For `CC(C)=NOCc1ccc(-c2cc(-c3ccccc3)no2)cc1`, the composite z-score turned out to be 0.0293. As to `CCc1cc2c(nc1CC)CCN(CCC(C)=NOC[C@@H](O)[C@H]1O[C@@H]3OC(C)(C)O[C@@H]3[C@H]1O)C2`, the composite z-score was 0.971. Compound `COc1cccc([C@H]2Oc3ccc(OC)cc3C(=NO[C@H](C)c3cn([C@@H]4COC[C@H]4O)nn3)[C@@H]2O)c1` had a composite z-score of 0.472. `O=C(NN=C1C[C@@H](O)[C@@H](O)[C@@H]2[C@@H]3C(=O)N(c4ccc(F)cc4F)C(=O)[C@@H]3CC[C@@H]12)OCc1ccccc1` registered a composite z-score of 0.247. Same read-out and setting: the result for `CCOC(=O)[C@H](Cc1ccccc1)NC(=O)CCC1CC(OC(=O)NCc2ccc3c(c2)OCO3)CC2(CCCC(COC(=O)NCc3cccc(C(F)(F)F)c3)O2)O1` (some centres undefined) reads 0.546; that for `C[C@@H](c1ccccc1)N1C(=O)[C@H]2[C@H]3[C@H](O)C=CC(=O)[C@@H]3CC[C@H]2C1=O`, 0.518. On the same count and under the same terms, to `Cc1cc2c(c(=O)o1)[C@H](O)[C@H]1O[C@H]1C2=O` belongs -0.0383; to `COc1ccc(COC(=O)NN=C2C[C@@H](O)[C@@H](O)[C@@H]3[C@@H]4C(=O)N(c5ccc(F)cc5F)C(=O)[C@@H]4CC[C@@H]23)cc1`, 0.454.

In turn, `CO[C@@H]1COC(=O)CCC[C@@H](C)[C@H](OC)COC(=O)CCC[C@H]1C` returned a composite z-score of -0.302. With `O=C1C[C@@H](O)[C@@H](O)[C@@H]2[C@@H]3C(=O)N(Cc4ccc5c(c4)OCO5)C(=O)[C@@H]3CC[C@@H]12`, the composite z-score was found to be 0.492. `CC=CC1=C(CO)[C@H](O)[C@H]2O[C@H]2[C@H]1O` yielded a composite z-score of 0.291. `CC(C)[C@H](NC(=O)OC(C)(C)C)[C@@H](O)CC(=O)OC(C)(C)C` came in with a composite z-score of -0.744.

The compound `CO[C@H]1COC(=O)[C@@H]2CCCN2C(=O)CC=C[C@@H](C)[C@H](OC)COC(=O)CC=C[C@@H]1C` showed a composite z-score of -1.28. `COC(=O)[C@H](C)NC(=O)CCC1CC(OC(=O)NCCc2ccc(F)cc2)CC2(CCCC(COC(=O)NCCc3ccc(Cl)cc3)O2)O1` (some centres undefined) came in with a composite z-score of 0.925. On the same count and under the same terms, to `CC(C)=CCCC(C)=CCON=C1[C@H]2CCn3c(=O)n(C)c(=O)n3[C@H]2[C@H](O)[C@@H]2O[C@H]12` belongs 0.941; to `O=C(NN=C1C[C@@H](O)[C@@H](O)[C@@H]2[C@@H]3C(=O)N(c4cccc(Oc5ccccc5)c4)C(=O)[C@@H]3CC[C@@H]12)OCc1ccccc1`, 0.277; to `CC(=O)OC[C@H]1O[C@H](C#CCCCc2ccccc2)C=C[C@@H]1OC(C)=O`, -0.077. Same read-out and setting: to `CC(CCN1CCc2nc(-c3ccccc3)c(-c3ccccc3)cc2C1)=NO[C@H](C)c1cn([C@@H]2COC[C@H]2O)nn1` belongs -0.411.

The compound `O[C@@H](Cc1ccccc1)[C@H]1C2C=CCCC(c3ccccc3)=C2CN1Cc1cccc(Cl)c1` (some centres undefined) had a composite z-score of 0.235. Same read-out and setting: to `COc1ccc([Si](C)(C)[C@H]2[C@H](CCO)O[C@@]3(C(=O)N(Cc4cccc(NC(=O)[C@H](C)O)c4)c4ccccc43)[C@@H]2C)cc1` belongs 1.11.

In turn, `O=C1NC(=O)C2C1C=CC(C(O)Cc1ccccc1)N2Nc1ccccn1` (centres undefined) returned a composite z-score of 0.77. Compound `CC(CCC(=O)OC[C@H]1O[C@H](C#Cc2ccccc2)C=C[C@@H]1Oc1ccc(C)cc1)=NOC[C@@H](O)COCc1ccco1` had a composite z-score of -3.95. In turn, `CC1CC/C=C\[C@H]2OC34C=CCN(Cn5nnc6ccccc65)C(=O)[C@H]3N(CCO)C(=O)[C@@H]4C2C(=O)O1` (some centres undefined) gave a composite z-score of -0.903. The same measure, in the same setting: to `CCOC(=O)CCN1C(=O)[C@H]2[C@H]3[C@H](O)[C@H](O)CC(=NNC(=O)OCc4ccc(OC)cc4)[C@@H]3CC[C@H]2C1=O` belongs 1.09; to `CCN1C(=O)[C@H]2[C@H]3[C@H](O)[C@H](O)CC(=NOC(C)CN4CCCCc5nc(C)c(C)cc54)[C@@H]3CC[C@H]2C1=O` (some centres undefined), -0.0891.

In turn, `C#CCCCON=C1C[C@@H](O)[C@@H](O)[C@@H]2[C@@H]3C(=O)N(CCC(=O)OCC)C(=O)[C@@H]3CC[C@@H]12` came in with a composite z-score of -0.962.

On to `CCN1C(=O)[C@H]2[C@H]3[C@H](O)[C@H](O)CC(=NO[C@@H]4O[C@H](CO)[C@@H](O)[C@H](O)[C@H]4O)[C@@H]3CC[C@H]2C1=O`, for which the composite z-score is -1.14. With `COCC1=C2[C@@H](CCc3ccccc3)OB(O)C[C@@H]2n2c(=O)n(-c3ccccc3)c(=O)n2C1`, the composite z-score was -0.0151. `CN1C(=O)C2C=CC(C(O)c3ccc(Br)cc3)N(N(c3ccccc3)c3ccccc3)C2C1=O` (centres undefined) yielded a composite z-score of 0.951.

Consider `CC(CCN1CCCCc2nc(C)c(C)cc21)=NOC(C)CN1CCCCc2nc(C)c(C)cc21` (centres undefined), for which the composite z-score is 0.898.
